Experimental findings from PubChem BioAssay are described below.

The target in assay [1] is Tumor necrosis factor receptor superfamily member 10B (Homo sapiens) (UniProt O14763). As to the kind of experiment: viability loss of caspase-8 NB7 cells with TRAIL – with/without TRAIL, luminescence panel, confirmation (AID 651596). To be noted: NB7 neuroblastoma + caspase-8, TRAIL sensitization, NB7 Caspase-8, with TRAIL, mean of runs, at 10 µM, stronger effect = higher value.
Experiment in assay [2]: as above
To be noted: NB7 neuroblastoma + caspase-8, without TRAIL, NB7 Caspase-8, without TRAIL, mean of runs, at 10 µM.

Structures are written as SMILES.

Tumor necrosis factor receptor superfamily member 10B (Homo sapiens), sequence (O14763 whole entry, looked up): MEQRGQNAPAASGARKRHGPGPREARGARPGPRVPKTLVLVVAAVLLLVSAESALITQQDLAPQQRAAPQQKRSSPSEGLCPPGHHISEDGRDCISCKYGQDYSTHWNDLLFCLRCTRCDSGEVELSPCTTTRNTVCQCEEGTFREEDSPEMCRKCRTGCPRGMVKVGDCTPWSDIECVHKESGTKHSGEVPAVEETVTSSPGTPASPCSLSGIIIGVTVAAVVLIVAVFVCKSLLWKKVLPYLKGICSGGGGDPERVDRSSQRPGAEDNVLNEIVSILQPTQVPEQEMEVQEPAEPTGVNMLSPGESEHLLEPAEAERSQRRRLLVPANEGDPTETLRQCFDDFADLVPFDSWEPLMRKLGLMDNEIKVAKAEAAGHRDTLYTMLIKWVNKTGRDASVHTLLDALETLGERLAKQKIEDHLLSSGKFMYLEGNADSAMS

Turning to `CC(/C=N/NC(=O)c1nn(C)c(C)c1Br)=C\c1ccccc1`, the activity in assay [1] amounted to 72.4%; in assay [2], 74.6%.

As to `CSc1ccc(/C=C/C(=O)NC(=O)c2ccccc2O)cc1`, the activity in assay [1] amounted to 82.5%; in assay [2], 84.7%.

For the compound `C=C1CCc2c([nH]c3ccc(OCC(C)C)cc23)C1=O`, the activity in assay [1] came out at 91.8%; in assay [2], 99.2%.

As for `COc1cc2c3nnc(-c4ccc(F)cc4)c-3cn(Cc3cccc(C)c3)c2cc1OC`, the activity in assay [1] came out at 48.9%; in assay [2], 67%.

As for `Cc1cccc(/C(N)=N/OC(=O)c2cccc3ccccc23)c1`, the results for the activity in assay [1] and in assay [2] were 89.5% and 71%, respectively.

In the case of `Cc1cc(C)cc(C(=O)O/N=C(\N)c2ccc(Br)cc2)c1`, the activity in assay [1] and in assay [2] was 89.5% in each case.

Take `CC(C)CC(NC(=O)c1ccc(Cl)cc1)C(=O)OCC(=O)c1ccc2c(c1)NC(=O)CO2` (stereo not given): the figures for the activity in assay [1] and in assay [2] were 71.7% and 97.4%, respectively.

`CC1(C(=O)N/N=C/c2c(F)c(F)c(F)c(F)c2F)CC1(Cl)Cl` (stereo not given): the activity in assay [1] amounted to 91.5%; in assay [2] it was 98.4%.

Regarding `CCOc1ccc(C(=O)Nc2nnc(SCC(=O)NCC3CCCO3)s2)cc1` (stereo not given), the values for the activity in assay [1] and in assay [2] were 96.1% and 96.3%, respectively.

For `CC(C)c1ccc(NC(=O)CSc2ncccc2C(=O)Oc2cccc([N+](=O)[O-])c2)cc1`, the activity came out at 68.1% in assay [1] and 61.5% in assay [2].

With `c1ccc(-c2ccc(-c3nc(-c4ccccn4)no3)cc2)cc1`, the activity in assay [1] was found to be 94%; in assay [2], 93.2%.

Take `Cc1ccccc1Nc1nc(N)c2ccccc2n1`: the activity was determined as 63.9% in assay [1] and 59.8% in assay [2].

As for `COc1ccc(NC(=O)c2cccc3c2C(=O)c2ccc(-c4ccc(F)cc4OCc4ccccc4)cc2S3(=O)=O)cc1`, the activity came to 20.6% in assay [1] and 31.4% in assay [2].

On to `COc1ccc(/C(N)=N/OC(=O)c2ccc3c(c2)OCO3)cc1OC`, for which the activity was 94.2% in assay [1] and 95.1% in assay [2].

On to `O=C(CCl)N(c1ccccc1)C1CCCCC1`, for which the activity in assay [1] was found to be 99.4%; in assay [2], 99.8%.
